RAM network inh – inhibitors of the yeast RAM network, primary screen, dse1pr::URA3 reporter, 5-FOA selection. S. cerevisiae dse1pr::URA3 reporter, 5-FOA growth OD615, 2 d; analog-sensitive cbk1-as2 kinase mutant strain. inhibition, % at 50 µM. actives 1.8% (n = 190,000);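 active = inhibition above a set limit, 3 SD over mean compound inhibition, cut at about 8.4% in these data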;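 note: inhibition rescues growth on 5-FOA so higher OD means more RAM inhibition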
L major viab – Leishmania major promastigote growth inhibition, primary screen | actives 9% (n = 200,000) | inhibition, % at 10 µM | Leishmania major promastigotes, resazurin fluorescence viability; in the data active = inhibition above about 50%;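 note: promastigotes grown with compound for 44 hours at 28 °C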
WT yeast gro inh – growth inhibition of WT strain, primary screen, mitochondrial fusion inhibitor project, WT and mutant strains, chemical genetic; AID 1362, 2008; inhibition, % at 10 µM; mitochondrial fusion phenotypic screen; actives 2.1% (n = 190,000); in the data active = inhibition above about 58%; tested in S. cerevisiae
CHOP inh – inhibitors of CHOP promoter induction, primary screen, cell-based, unfolded protein response, luciferase reporter | CHO-K1 CHOP-promoter luciferase, tunicamycin-induced, 15-18 h | inhibition, % at 10 µM | actives 3.8% (n = 220,000);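 active = compounds that reduced the stress-induced luciferase reporter signal by more than about 70% of percent inhibition, limit read from the data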
Of the large screens only hits and unclear results are named; the others gave an inactive call. In the library only some 13% were active in any assay of this set; here they are far more common.

O=C(NCCc1ccc(Cl)cc1)c1nnc(Cc2ccc(Cl)cc2)o1	none
CCNc1ccc(C(=O)OCC(=O)c2cc(C)n(Cc3ccc4c(c3)OCO4)c2C)cc1[N+](=O)[O-]	L major viab 67
CCOC(=O)c1c(NC(NC(C)=O)C(Cl)(Cl)Cl)sc2c1CCCC2 (stereo unspecified)	WT yeast gro inh 67
CSC(=S)N/N=C/c1ccccc1	none
O=C(NCCCN1CCOCC1)NC12CC3CC(CC(C3)C1)C2	none
O=C(Nc1cnn(Cc2ccc(F)cc2)c1)c1cc(-c2ccco2)on1	L major viab 69.2
CCCCNC(=O)C(C#N)c1nc2ccccc2nc1N1CCCC1 (stereo unspecified)	none
O=C(CNC1CCCCCC1)c1cccs1	none
Oc1cc2c(cc1C(c1ccc(Br)cc1)N1CCCC1)OCO2 (stereo unspecified)	L major viab 73
CCn1c(Cc2cccs2)nnc1SCC(=O)NC(C)(C)C	none
Cc1ccc(-c2cccc(CN3CCN(C4CCN(C(C)C)CC4)C(CCO)C3)c2)o1 (stereo unspecified)	L major viab 52
CC1(C)C(=O)Nc2ccccc2N1C(=O)CSc1ncccn1	none
COc1ccc(CCNC(=O)CSc2ccc(-c3ccncc3)nn2)cc1	none
CN1CCN(CC(=O)Nc2ccc(Oc3ccccc3)cc2)CC1	none
CC(C)Nc1nc(NC(C)C)nc(N(C#N)CCOc2ccc(Cl)cc2Cl)n1	L major viab 81
O=[N+]([O-])c1nn(-c2ccc(Cl)cc2)n(O)c1=NCc1ccncc1	L major viab 75
COC(=O)c1ccc(NC(=O)CN2CCN(S(=O)(=O)c3cc(Cl)ccc3OC)CC2)cc1	L major viab 99
CCOc1ccc2nc(SCC(=O)c3cccs3)sc2c1	none
O=C(O)CCc1nc(-c2ccccc2)c(-c2ccccc2)o1	none (no result: RAM network inh, L major viab)
Cc1cc(C(=O)CN2C(=O)NC3(CCCc4ccccc43)C2=O)c(C)n1Cc1ccco1 (stereo unspecified)	none
CN1c2cccc3cccc(c23)N(C)C1c1cccs1	none
CCS(=O)(=O)C(C)(CCl)C(=O)Nc1ccc(C(=O)OC)cc1 (stereo unspecified)	none (no result: RAM network inh, L major viab, WT yeast gro inh)
C=CCN(c1ccccc1C(=O)O)S(=O)(=O)c1ccc(C)cc1	none
CC(C1CC2CCC1C2)n1c(COc2ccccc2F)nnc1SCC(N)=O (stereo unspecified)	none
COc1ccc([N+](=O)[O-])cc1N(CC(O)CN(C)C)S(=O)(=O)c1ccccc1 (stereo unspecified)	none
CCOc1cc(C(=O)N/N=C/C(Br)=C/c2ccccc2)cc(OCC)c1OCC	L major viab 58
O=C(O)C(Cc1ccccc1)n1cccc1 (stereo unspecified)	none
CC(C)COC(=O)CCn1[nH]c(=O)c2ccccc2c1=O	none
O=C(Nc1ccccc1)OC1CCC2CC1CCC2OC(=O)Nc1ccccc1 (stereo unspecified)	WT yeast gro inh 67.2
COc1ccc2nc(SCC(=O)Nc3ccc4c(c3)OCCO4)[nH]c2c1	CHOP inh 76
O=C1C(=Nc2cccc(Cl)c2)CC(c2ccc(Cl)cc2)N1c1cccc(Cl)c1 (stereo unspecified)	none (no result: RAM network inh, L major viab, WT yeast gro inh)
COC(=O)C1=CN(Cc2ccc(OC)cc2)C=C(C(=O)OC)C1c1cccs1	L major viab 100.2
CCCCCc1ccc(C(=O)CCCC)c(=S)[nH]1	WT yeast gro inh 66.4
CC(=O)NS(=O)(=O)c1ccc(NC(=O)CSc2ccc(C)cc2)cc1	none
CSc1nnc2n(-c3ccc(C)cc3)c(=O)c3c4c(sc3n12)COC(C(C)C)C4 (stereo unspecified)	CHOP inh 81
CC12CN(C(=S)Nc3ccccc3)CC(C)(CN(C(=S)Nc3ccccc3)C1)C2=O	none
COc1ccc(OC)c(NC(=O)CNC(=O)c2ccc([N+](=O)[O-])cc2)c1	none
CC(=O)Nc1ccc(S(=O)(=O)N2CCN(C(C)CCc3ccccc3)CC2)cc1 (stereo unspecified)	L major viab 85.5
COc1ccc(OC)c(/C=N/NC(=O)c2cc3c(OC)c(OC)ccc3[nH]2)c1	L major viab 72
O=C(NCc1ccccn1)C(=O)N/N=C/c1ccc2c(c1)OCO2	none
CCN1CCc2c(sc(NC(=O)c3ccc(S(=O)(=O)N4CCOCC4)cc3)c2C(N)=O)C1	none
CC(=O)Oc1ccc(-c2cccc(C(=O)Oc3ccccc3)c2)cc1	WT yeast gro inh 74
COc1ccc(CNC(=O)CN(Cc2ccccc2)S(=O)(=O)c2ccc(Cl)cc2)cc1	RAM network inh 9.2, L major viab 98
COc1ccc(C2CC(c3ccccc3)=NN2C(=O)COC(=O)c2cc(S(=O)(=O)N3CCOCC3)ccc2F)cc1 (stereo unspecified)	none
